Bioassay records (PubChem)
This is a sample that favours compounds with a hit; in the whole collection about 7.9% have one here.
KB-3-1 cytotox: KB-3-1 parental cell cytotoxicity; KB-3-1 viability, CellTiter-Glo ATP luminescence, 72 h; Potency, µM (doses to about 46.1 µM), most hits filed as cytotoxic; 400,000 tested, 1.4% active; AID 1347075; further: on the % scale 0 is the no-effect control and ±100 the full control effect; nearly all actives have a fitted effect of over 60% in size
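Luminescent ATP read-out (CellTiter-Glo) measures survival of drug-naive KB-3-1 cells after 72 h compound exposure at 37 °C. Titration series was screened from lowest to highest concentration, with DMSO vehicle plates as background controls.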
SW480 rerep: induces DNA re-replication in SW480 colon adenocarcinoma cells | Potency, µM (top dose mostly 46.1 µM), for the others: at the highest dose re-replication activation, most hits filed as activators | 340,000 tested, 1.8% active | SW480 DNA re-replication, Hoechst DNA content imaging, 48 h; further: % of control where 0% means no effect; nearly all actives have a fitted effect of over 55% in size
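SW480 cells exposed to compounds for 48 hr at 37 C, 5% CO2, then Hoechst-stained 40 min. Nuclear DNA content imaged by fluorescence scanning (405 nm excitation, 500-530 nm emission); re-replication scored as increased high-intensity nuclei.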
HT1080NT lethal: kills 2HG-producing HT-1080-NT fibrosarcoma cells | HT-1080-NT fibrosarcoma viability, CellTiter-Glo ATP luminescence, 48 h | Potency, µM (doses to about 46.1 µM), for the others: top-dose activity, negative = less viability, hits mostly cytotoxic | 360,000 tested, 1.6% active;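 further: NT is the 2HG producing partner of a matched IDH1 knockdown line; 0% = DMSO-treated cells and -100% = media-only wells without cells; nearly all actives have a fitted effect of over 55% in size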
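Toxicity toward the 2HG-producing NT line was scored as %Activity, normalised to DMSO and no-cell wells, from CellTiter-Glo luminescence after 48 hours' treatment.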
HT1080 IDH1KD tx: HT-1080 IDH1 knockdown cell toxicity (counter line); Potency, µM (titrated, usually from 46.1 µM), for the others: at the highest dose activity, negative = toxicity, usual class: cytotoxic; 360,000 tested, 2% active; HT-1080 IDH1 knockdown viability, ATP luminescence, 48 h; AID 686971;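 further: 0% = DMSO wells and -100% = cell-free medium wells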
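Using the IDH1-knockdown HT-1080 line run in the same batch and compound series as the NT line, viability after 48 h at 37 °C was determined by CellTiter-Glo luminescence and expressed as % activity.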
KB-V1 cytotox: KB-V1 MDR subline cytotoxicity; KB-V1 MDR cells viability, CellTiter-Glo, 72 h; Potency, µM (series often up to 46.1 µM), actives largely listed as cytotoxic; 400,000 tested, 3.4% active; further: on the % scale 0 is the no-effect control and ±100 the full control effect; nearly all actives have a fitted effect of over 60% in size
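Compound-treated KB-V1 multidrug-resistant cells, 72 h, 37 degrees C; viability by CellTiter-Glo. Fitted qHTS curves give the values.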
MCF10A rerep: inducers of DNA re-replication in MCF 10A breast cells | MCF 10A DNA re-replication, Hoechst nuclear intensity, 48 h | Potency, µM (top dose mostly 46.1 µM), inactives show at the highest dose activity, positive = re-replication, most hits filed as activators | 350,000 tested, 2.9% active | AID 624296; further: % of control where 0% means no effect; nearly all actives have a fitted effect of over 50% in size
Active calls of the source: *; i = inactive; u = inconclusive; x = no result given; ! = not confirmed by another sample; [ ] = another dose, or the depositor's remark. The call rests on the fitted dose curve; in most records, active means well fitted curve in the direction sought with a large enough effect; inconclusive means small, poorly fitted or top-dose-only effect, or another doubt; inactive means no such curve, though single readings can be large; an effect the other way counts as inactive or inconclusive. Potency means the concentration at half of the fitted maximal effect.

SMILES | KB-3-1 cytotox | SW480 rerep | HT1080NT lethal | HT1080 IDH1KD tx | KB-V1 cytotox | MCF10A rerep
COc1ccccc1NC(=O)c1ccc(-c2ccc(Br)cc2)o1 | 5.8µM* | u | u | 18µM* | 3.3µM* | u
O=C(COC(=O)c1cc([N+](=O)[O-])ccc1NCc1ccccc1Cl)NCC(F)(F)F | i | 0% | -15% | -12% | i | 21µM*
Cc1ccccc1C(=O)N1CCN(c2ccc(NC(=O)c3ccc4c(c3)OCCO4)cc2)CC1 | u | -8% | u | -10% | 8.2µM* | 16µM*
COc1ccc(S(=O)(=O)N(C)C[C@H]2Oc3ncc(-c4ccncc4)cc3C(=O)N([C@@H](C)CO)C[C@@H]2C)cc1 | i | x | 7% | 5% | i | x
N#C/C(=C/c1cn(-c2ccccc2)nc1-c1cccc(OCc2ccccc2)c1)C(=O)NCCCn1ccnc1 | i | u | -28% | u | 9.2µM* | 13µM*
COc1ccc(OC)c(C(c2nnnn2C2CCCC2)N2CCc3ccccc3C2)c1 (centres undefined) | u | -3% | -19% | -1%[9.24 µM] | 16µM* | -1%
Fc1ccccc1N1CCN(c2nccn3nc(-c4ccc(Br)cc4)cc23)CC1 | i | x | x | x | i | x
CN(Cc1cnc2nc(N)nc(N)c2n1)c1ccc(C(=O)NC(CCC(=O)O)C(=O)O)c2ccccc12 (centres undefined) | u | u | u | 0.0058µM* | i | 8%
O=C(Cn1c2ccccc2c(=O)c2cc([N+](=O)[O-])ccc21)Nc1ccccc1Cl | i | 16µM* | 0% | 6% | i | u
NNC(=O)/C(=C\c1ccco1)NC(=O)c1ccco1 | i | u | 15µM* | u | i | 21µM*
O=C(N/N=C/c1ccc([N+](=O)[O-])cc1)c1ccc(COc2ccccc2-c2ccccc2)cc1 | u | -9% | -6% | 6% | 16µM* | -15%
Cc1ccccc1OCCN1C(=O)NC2(CCc3ccccc32)C1=O (centres undefined) | i | 1% | -17% | -12% | 23µM* | -1%
CCOC(=O)C1CCCN(C(=O)c2cccc(C(F)(F)F)c2)CC1 (centres undefined) | i | x | 3% | 3% | i | x
Cc1ccc(-n2c(=O)c3c(c4cc(C)ccc4n3C)n(Cc3ccc(F)cc3)c2=O)cc1 | i | x | x | x | i | x
CC(=O)Nc1cccc(Nc2nc3ccccc3n3c(C)nnc23)c1 | i | x | x | x | i | x
CCOC(=O)N1CCN(C(=O)COc2ccc(Br)cc2Cl)CC1 | i | 0% | -4% | -2% | 7.3µM* | 0%
COc1ccc(-n2c(=O)c3c4c(sc3n(CC(=O)NCc3ccco3)c2=O)CCC4)c(OC)c1 | i | 0% | 1% | 8% | 16µM* | 11%
O=c1onc(-c2ccccc2)n1Cc1ccc([N+](=O)[O-])cc1 | i | x | -11% | -11% | i | x
COc1ccccc1NS(=O)(=O)c1ccc(NC(=O)Cc2cccs2)cc1 | i | -12% | -7% | -8% | 21µM* | 7%
Cc1nc(SCC(=O)NCc2ccco2)[nH]c(=O)c1C | i | u | u | -20% | u | 23µM*
CCCOc1ccccc1/C=C1\SC(N2CCCCC2)=NC1=O | 7.3µM* | 9% | u | u | i | u
Cc1ccc(N(C)C(=O)C2CCCN(c3ncnc4c3nc3n4CCCCC3)C2)cc1C (centres undefined) | i | x | x | x | i | x
C=CC[n+]1cccc2cccc(O)c21 | i | x | x | x | i | x
O=C(Nc1cccc(NC(=O)c2ccc(-c3ccc(Br)cc3)o2)c1)c1ccccc1 | i | u | 10% | 0% | i | u
CCCC(=O)Nc1cccc(NC(=O)c2ccc(C)c([N+](=O)[O-])c2)c1 | i | 2% | -2% | 12% | i | -4%
